About 31,000 (8.9%) of roughly 350,000 compounds were called active. Inconclusive results (about 15%) are left out. The sample as a whole holds a higher share of actives than the screen did. Unmarked numbers belong to inactive results. Calls come from the whole dose curve; as a rule, active = well fitted inhibition curve with a large enough effect; inconclusive = small, poorly fitted or top-dose-only effect; inactive = no such curve, though single readings can be large or run the other way.
Each molecule was assayed against Histone-lysine N-methyltransferase EHMT2 (Homo sapiens) (UniProt Q96KQ7) (assay: qHTS Assay for Inhibitors of Histone Lysine Methyltransferase G9a). Details: G9a H3K9 monomethylation, AlphaScreen, 2 h; series mostly up to 59 µM; activity, negative = inhibition: at the top concentration.
Sequence of Histone-lysine N-methyltransferase EHMT2 (Homo sapiens) (Q96KQ7 913-1193 limits assumed): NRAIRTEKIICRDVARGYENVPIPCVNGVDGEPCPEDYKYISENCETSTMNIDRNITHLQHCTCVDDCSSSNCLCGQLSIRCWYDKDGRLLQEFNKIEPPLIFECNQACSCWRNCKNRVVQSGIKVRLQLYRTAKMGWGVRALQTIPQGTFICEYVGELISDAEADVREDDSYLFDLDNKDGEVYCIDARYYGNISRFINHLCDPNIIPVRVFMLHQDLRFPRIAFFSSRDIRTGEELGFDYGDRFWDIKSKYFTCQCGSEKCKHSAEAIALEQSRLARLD
Description: Methylated lysines, on the N-terminal tails of histone proteins serve as epigenetic markers to recruit factors that can then modify local chromatin structure to lead to functional consequences. G9a and other members of the SUV39 family of the SET domain-containing superfamily of histone lysine methyltransferases (HMT) have been identified to specifically methylate Lys9 of histone H3 (H3K9). G9a catalyzes the mono- and di-methylation of H3K9 in mammalian euchromatic regions, where the resulting H3K9me2 is indicative of transcriptional repression. […] The inhibition of G9a will result in transcriptional activation and work synergistically with DNA methyltransferase and histone deacetylase inhibitors, to kill cancer cells. This qHTS assay for identification of G9a inhibitors is a chemiluminescence based AlphaScreen (PerkinElmer). Methylation of biotinylated-histone peptide is measured through specific antibody-based detection, in conjunction with streptavidin-coated donor and anti-IgG antibody-coated acceptor beads. The method is particularly well suited for detection of inhibitors acting by the desired histone peptide competitive mechanism and is applicable to testing other HMTs. Although AlphaScreen has significant advantages with its utility in a variety of epigenetic target assays, the primary screening data provided in this deposition should be used with caution due to the prevalence of screening artifacts. An AlphaScreen counterscreen is highly recommended to be run against any putative actives to eliminate non specific artifacts. Alternatively, one can use other AlphaScreen assays in PubChem to filter out promiscuous hits. Quinn et al. A chemiluminescence-based method for identification of histone lysine methyltransferase inhibitors. Mol Biosyst 6(5): 782-8. 2010. PMID: 20567762 [2] Baell,Holloway. New substructure filters for removal of pan assay interference compounds (PAINS) from screening libraries and for their exclusion in bioassays. J Med Chem. 53(7):2719-40. 2010. PMID: 20131845 NIH Molecular Libraries Probe Production Network [MLPCN] NIH Chemical Genomics Center [NCGC] Structural Genomics Consortium (SGC) NIH Grant: 5U54 MH084681-02
To each well of a 1,536w plate, 2ul of HMT enzyme (final 20nM) were added, using a nanoliter dispenser. The G9a- and GLP-inhibitor BIX-01294 (CID: 25150857) are used as an intraplate control, with a 16-point titration in duplicate. A Kalypsys pin-tool transferred 23nl of library compound solution in DMSO to each well. Following a 15 min incubation of enzyme with compounds at room temperature, 1ul mixture of b-H3K9 peptide substrate (final 500nM) and SAM cofactor (final 20uM) were added. Reactions were allowed to proceed at room temperature for 2 hours. Methylated b-H3K9 peptide product was detected with 0.5 ug/mL rabbit polyclonal anti-monomethyl histone H3K9 antibody (Abcam Inc., Cambridge, MA) and 20 ug/mL each streptavidin-coated donor and anti-rabbit IgG acceptor AlphaScreen beads. Antibody and beads were added in a 1ul dispense, for a final volume of 4ul, and plates were incubated, protected from the light, for 10 min at room temperature. Microplates were then read on an EnVision multilabel plate reader using the 1,536 plate HTS AlphaScreen aperture (excitation time 80 ms, measurement time 240 ms).
% is set by controls: 0 for no effect and ±100 for the full control effect; potency is the fitted concentration of half-maximal effect.
Note: nearly all actives have a fitted effect of over 75% in size.

In order of falling activity, negative = inhibition:
1. O=C(CN1CCc2ccccc2C1)Nc1cccc(S(=O)(=O)N2CCOCC2)c1  15.7% [at 12.7 µM]
2. O=C(COC(=O)CNC(=O)C1CCCCC1)Nc1cccc(F)c1  -1.37% [at 12.7 µM]
3. CCc1ccc2nc3sc(C(=O)Nc4nnc(CC)s4)c(N)c3cc2c1  -8.03% [at 12.7 µM]

In order of rising “activity, negative = inhibition” value:
1. CC1Cc2ccccc2N1CC(=O)Nc1ccc(S(N)(=O)=O)cc1 (configuration not stated)  -108%
2. Cc1ccc2c(c1)c1c(c(=O)n(-c3ccccc3)c(=O)n1CC(=O)c1ccc(Cl)cc1)n2C  -28.8%
3. Cc1ccc(NC(=O)c2ccc(CN3CC(=O)N4CCCCC4C3=O)cc2)c(Cl)c1 (configuration not stated)  -21.2%
4. COc1ccccc1CNC(=O)CCCCn1c(=O)c2ccccc2n(CC(=O)Nc2cc(Cl)ccc2C)c1=O  -19.7%
5. CCc1ccccc1NC(=O)c1sc2nc3c(cc2c1N)CN(Cc1ccccc1)CC3  -9.21%
6. CC(C)(C)NC(=O)CSc1nc(-c2ccc(F)cc2)cc(C(F)(F)F)n1  -8.07%
7. CCn1c(SCC(=O)Nc2cc(C)c(Cl)cc2OC)nnc1-c1ccco1  -6.92%
8. O=C(Nc1nnc(S(=O)(=O)N2CCCc3ccccc32)s1)c1cccc(F)c1  -6.49%
9. COc1ccc(CC(=O)N/N=C(\C)c2ccccn2)cc1  -5.58%
10. Cc1ccc2sc(N(Cc3cccnc3)C(=O)C3COc4ccccc4O3)nc2c1C (configuration not stated)  -4.67%
11. O=C(CCOc1ccccc1)N(Cc1cccnc1)c1nc2ccc(Cl)cc2s1  -3.53%
12. CCc1ccc(NC(=O)CSc2nc3c([nH]c4ccccc43)c(=O)n2-c2cccc(OC)c2)cc1  -2.08%
13. CCc1ccc(NC(=O)Cn2c(=O)n(CCC(=O)NCc3ccc4c(c3)OCO4)c(=O)c3ccccc32)cc1  -1.55%
14. COC(=O)c1ccc(NC(=O)CCc2c(C)nc3c(c(C)nn3-c3ccc(C)cc3)c2C)cc1  -1.18%
15. COc1ccc(-c2nc3c4ccccc4n(CC(=O)Nc4ccc(C(C)=O)cc4)c(=O)n3n2)cc1  -0.383%
16. CCC1CCCCN1Cc1c(O)ccc2c(=O)c(Oc3ccccc3Cl)c(C(F)(F)F)oc12 (configuration not stated)  0.282%
17. CC(CCCc1ccccc1)NC(=O)c1nn(-c2ccc(Cl)cc2)nc1CO (configuration not stated)  0.317%
18. CCc1cc2c(cc3c(=O)n(CC(=O)N4CCN(c5cc(Cl)ccc5C)CC4)ncn32)s1  0.716%
19. Cc1cccc(NC(=O)Cn2c(C(F)(F)F)nc3ccccc32)c1C  4.54%
20. Cc1cc(C)cc(NC(=O)c2cnc3sc(N4CCCC4)nn3c2=O)c1  4.91%
21. O=C(CCCn1c(=O)c2cccn2c2cccnc21)NCc1ccc(F)cc1  5.33%
22. Cc1ccc(OCCn2c(CNc3ccccc3C)nc3ccccc32)cc1  5.61%
23. COc1ccc(-c2c(C)nn3c(N4CCC(C(=O)NCCC(C)C)CC4)cc(C)nc23)cc1OC  5.73%
24. CCCCN(C)S(=O)(=O)c1ccc(C(=O)Nc2sc3c(c2C(N)=O)CC(C)(C)NC3(C)C)cc1  8.97%
25. CCc1nc2ccc(C(=O)N3CCN(c4cc(Cl)ccc4C)CC3)cc2nc1CC  9.41%

In order of rising “activity, negative = inhibition” value:
1. Cc1cc(NC(=O)CSc2nc3cc(Cl)ccc3c(=O)n2Cc2ccco2)no1  -23.2% [at 102 µM]
2. COCCN1C(=O)C(=O)/C(=C(/O)c2ccc(S(=O)(=O)N3CCOCC3)cc2)C1c1ccc(O)c(OC)c1 (configuration not stated)  -19.1% [at 102 µM]
3. O=C(NCCS(=O)(=O)NCc1ccc(F)cc1)c1ccccc1  -4.54% [at 102 µM]
4. O=C(Nc1ccccc1N1CCN(C(=O)c2ccccc2)CC1)c1ccco1  -3.56% [at 102 µM]
5. O=C(Cc1ccccc1)NNC(=O)C1CCN(c2ncccn2)CC1  2.95% [at 102 µM]
6. Cc1cccc(OCC(=O)NCCCNC(=O)c2ccccn2)c1  15.8% [at 102 µM]
7. O=Cc1c(NCCCN2CCCC2=O)c2ccccc2[nH]c1=O  20.8% [at 102 µM]
8. CCNC(=O)N1CCCC(C(=O)c2ccc(-c3ccccc3)cc2)C1 (configuration not stated)  51.8% [at 102 µM]
9. COCCN1C(=O)C(=O)/C(=C(/O)c2ccc(S(=O)(=O)N3CCCCC3)cc2)C1c1ccc(OC)c(OC)c1 (configuration not stated)  81.3% [at 102 µM]

In order of falling activity, negative = inhibition:
1. CC(C)(C)OC(=O)Nc1ccc([C@@H](NC(=O)OC(C)(C)C)C(=O)OC(C)(C)C)cc1  9.51% [at 0.501 µM]
2. CCn1c(=O)c2ccccc2n(CC(=O)N2CCCc3ccccc32)c1=O  -7.66% [at 0.501 µM]

With `COc1cc(Cl)c(C)cc1NC(=O)CSc1nnc(-c2cccnc2)n1Cc1ccco1` the Potency was 39.8 µM (active).
`COc1cc(C2/C(=C(\O)c3ccc4c(c3)CC(C)O4)C(=O)C(=O)N2c2nnc(C)s2)cc(OC)c1OC` (configuration not stated) was tested, and the Potency was 44.7 µM (active).
With `CCN1CCc2nc3sc(C(=O)Nc4ccccc4OC(F)(F)F)c(N)c3cc2C1` the Potency was 14.1 µM (active).
For `S=C(NCCCc1cnc[nH]1)NCCCN(Cc1ccc(Cl)c(Cl)c1)c1ccc(Br)cn1`, the Potency was 25.1 µM (active).
For `COC(=O)c1[nH]c2ccccc2c1NC(=O)CN1CCCc2ccccc21`, the Potency was 44.7 µM (active).
With `NS(=O)(=O)c1cccc(NC(=O)CN2CCCc3ccccc32)c1` the Potency was 44.7 µM (active).
In the case of `O=C1/C(=C\Nc2ccccc2)CCN1c1ncccn1`, the Potency is reported as 50.1 µM (active).
For `CCN(CC)CCOc1ccc2c(c1)C(=NNC(=O)c1ccccn1)c1cc(OCCN(CC)CC)ccc1-2`, the Potency was 22.4 µM (active).

— PubChem BioAssay AID504332 (National Center for Advancing Translational Sciences (NCATS), 2011)
